Growth data for eight compounds are collected here from PubChem BioAssay (NCI).

Some test systems named below: SK-MEL-2 melanoma; EKVX NSCLC; SN12C renal; UO-31 renal; TK-10 renal; ACHN renal; CAKI-1 renal; A498 renal; CCRF-CEM leukemia; MOLT-4 leukemia; SR leukemia; RPMI-8226 leukemia; OVCAR-8 ovarian; OVCAR-5 ovarian; OVCAR-4 ovarian; SK-OV-3 ovarian; IGROV1 ovarian; OVCAR-3 ovarian; HS 578T breast; NCI/ADR-RES ovarian.
What all share (test): NCI-60 one-dose screen, 48 h (100 = growth as untreated, 0 = no growth, -100 = all killed)
Common to all, as to conditions: 10 µM unless noted

Compounds without any hit were thinned out: in the full panel of roughly 83,000, 20% have a hit.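 Testing used 96-well plates and a 48-hour single-concentration exposure. Example: -40 means 40% of the starting cells died.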 A number with no mark means an inactive call. Calls of active or inactive are those of the source. How the source made its calls: active means growth percent below 10; inactive means the rest.

On to `CC[C@@]12CC(C(=O)OC)=C3Nc4cc5c(cc4[C@@]34CCN(C[C@H]3O[C@H]31)[C@@H]24)[C@@H]1[C@H](O5)[C@@H](O)[C@@]2(CC)CC(C(=O)OC)=C3Nc4cc(O)ccc4[C@@]34CCN1[C@@H]24`, for which the growth in the assay on SK-MEL-2 melanoma is -70.4% (active); in the assay with EKVX NSCLC, -14.9% (active); in the assay on SN12C renal, -16.8% (active); in the assay on UO-31 renal, -66.2% (active); in the assay with TK-10 renal, -41.1% (active); with ACHN renal, -26.4% (active). The growth is -55.8% (active) in the assay on CAKI-1 renal; -77.1% (active) in the assay with A498 renal; 2.67% (active) with CCRF-CEM leukemia; -15.9% (active) in the assay on MOLT-4 leukemia; -29.6% (active) in the assay with SR leukemia; -9.59% (active) in the assay with RPMI-8226 leukemia. The growth in the assay on OVCAR-8 ovarian was 2.33% (active); with OVCAR-5 ovarian it was -74.7% (active); in the assay with OVCAR-4 ovarian, -39% (active); in the assay on SK-OV-3 ovarian it was -32.4% (active); with IGROV1 ovarian, -65.8% (active); in the assay with OVCAR-3 ovarian, -15.7% (active). Moreover, the growth in the assay on HS 578T breast was 6.27% (active); in the assay on NCI/ADR-RES ovarian, 6.74% (active).

Consider `COc1ccc(-c2nc3ccccc3n2CC(=O)N=Nc2c(O)[nH]c3ccc(OC)cc23)cc1`, for which the growth in the assay with SK-MEL-2 melanoma is 23.9%; in the assay on EKVX NSCLC, 77.8%; in the assay on SN12C renal, 58.7%; in the assay on UO-31 renal it was 68.5%; in the assay with TK-10 renal it was 43.8%; in the assay with ACHN renal, 10.1%. The growth with CAKI-1 renal was -53.5% (active); in the assay on A498 renal, 88.3%; in the assay with CCRF-CEM leukemia, 62.9%; in the assay on MOLT-4 leukemia, 35.8%; with SR leukemia, 0.469% (active); in the assay on RPMI-8226 leukemia it was 52%. Moreover, the growth in the assay on OVCAR-8 ovarian is 6.22% (active); in the assay on OVCAR-5 ovarian it was 86.8%; with OVCAR-4 ovarian it was 50.8%; in the assay with SK-OV-3 ovarian it was 104%; in the assay with IGROV1 ovarian it was 45.7%; in the assay with OVCAR-3 ovarian, 35.5%. For the same compound, the values for the growth with HS 578T breast and in the assay with NCI/ADR-RES ovarian were 30.3% and 48%, respectively.

As to `CCCCNC(=S)Nc1ccc(OCc2nc3ccc(Cl)cc3[nH]2)cc1`, the growth in the assay with SK-MEL-2 melanoma is 7.47% (active); with EKVX NSCLC, 28.9%; with SN12C renal, 19.2%; in the assay on UO-31 renal it was 5.99% (active); with TK-10 renal, 36.6%; with ACHN renal, 5.02% (active). Besides, the growth was 21.6% in the assay with CAKI-1 renal; 90% with A498 renal; 7.96% (active) in the assay on CCRF-CEM leukemia; 9.85% (active) in the assay on MOLT-4 leukemia; 2.29% (active) in the assay on SR leukemia; -0.388% (active) in the assay with RPMI-8226 leukemia. Also, the growth in the assay with OVCAR-8 ovarian is 38.7%; in the assay with OVCAR-5 ovarian, 28.2%; with OVCAR-4 ovarian it was 21.5%; in the assay on SK-OV-3 ovarian, 75.4%; in the assay with IGROV1 ovarian, 12.9%; in the assay with OVCAR-3 ovarian it was 13.6%. The growth was 28.5% in the assay with HS 578T breast and 21.6% in the assay with NCI/ADR-RES ovarian.

Consider `COc1ccc(SC2c3cc(OC)ccc3Oc3nc(N)c(C#N)c(N)c32)cc1` (stereo not given), for which the growth was 94.5% with SK-MEL-2 melanoma; 76.3% with EKVX NSCLC; 73.7% in the assay with SN12C renal; 39.7% in the assay with UO-31 renal; 110% in the assay with TK-10 renal; 76.3% with ACHN renal. Also, the growth was 79.1% with CAKI-1 renal; 107% in the assay with A498 renal; 4.16% (active) in the assay on CCRF-CEM leukemia; 55.4% with MOLT-4 leukemia; 29.5% in the assay with SR leukemia; 56.3% with RPMI-8226 leukemia. Also, the growth in the assay with OVCAR-8 ovarian is 87%; in the assay on OVCAR-5 ovarian, 123%; in the assay on OVCAR-4 ovarian, 105%; in the assay with SK-OV-3 ovarian, 113%; in the assay with IGROV1 ovarian, 21.9%; with OVCAR-3 ovarian, 98.4%. Besides, the values for the growth with HS 578T breast and in the assay on NCI/ADR-RES ovarian were 81% and 91.1%, respectively.

As to `O=C(NN1C(=O)/C(=C/C=C/c2ccc([N+](=O)[O-])o2)SC1=S)c1ccc(O)cc1`, the growth with SK-MEL-2 melanoma was -89.4% (active); with EKVX NSCLC it was -98.1% (active); in the assay with SN12C renal it was -97.5% (active); in the assay on UO-31 renal, -92.7% (active); in the assay with TK-10 renal, -99.3% (active); in the assay with ACHN renal it was -100% (active). Further, the growth in the assay on CAKI-1 renal is -100% (active); in the assay on A498 renal it was 14.6%; with CCRF-CEM leukemia it was -24% (active); in the assay on MOLT-4 leukemia, -40.7% (active); in the assay with SR leukemia, -7.52% (active); in the assay on RPMI-8226 leukemia, -26.1% (active). Moreover, the growth is -70.9% (active) in the assay on OVCAR-8 ovarian; -98.7% (active) in the assay on OVCAR-5 ovarian; -99.8% (active) with OVCAR-4 ovarian; -98.9% (active) with SK-OV-3 ovarian; -95.6% (active) in the assay with IGROV1 ovarian; -88.6% (active) in the assay on OVCAR-3 ovarian. The growth was -1.61% (active) with HS 578T breast and -22.3% (active) with NCI/ADR-RES ovarian.

For `COc1ccc(-c2cc(-c3ccccc3)c(C#N)c(=O)[nH]2)cc1S(N)(=O)=O`, the growth with SK-MEL-2 melanoma is 104%; in the assay on EKVX NSCLC, 95.9%; with SN12C renal, 124%; with UO-31 renal, 89.8%; with TK-10 renal, 96.8%; in the assay with ACHN renal it was 103%. Besides, the growth in the assay with CAKI-1 renal was 96.4%; with A498 renal, 91.2%; with CCRF-CEM leukemia it was 113%; in the assay with MOLT-4 leukemia, 136%; in the assay with SR leukemia, 100%; in the assay with RPMI-8226 leukemia it was 100%. The growth in the assay on OVCAR-8 ovarian is 113%; in the assay with OVCAR-5 ovarian, 99.3%; with OVCAR-4 ovarian it was 102%; in the assay with SK-OV-3 ovarian, 99.4%; in the assay on IGROV1 ovarian, 126%; in the assay with OVCAR-3 ovarian, 109%. Further, the growth in the assay on HS 578T breast is 109%; in the assay on NCI/ADR-RES ovarian, 105%.

In the case of `Cc1ccc2nc(COc3ccc(C(=O)NNC(=O)Nc4ccc(Cl)c(C(F)(F)F)c4)cc3)[nH]c2c1`, the growth was 98.4% in the assay with SK-MEL-2 melanoma; 77.3% with EKVX NSCLC; 38.7% in the assay with SN12C renal; 110% in the assay on UO-31 renal; 110% in the assay on TK-10 renal; 89.7% in the assay with ACHN renal. Further, the growth is 73.2% in the assay with CAKI-1 renal; 116% in the assay on A498 renal; 41.6% with CCRF-CEM leukemia; 75.5% in the assay with MOLT-4 leukemia; 16.8% with SR leukemia; 59.5% with RPMI-8226 leukemia. Besides, the growth in the assay on OVCAR-8 ovarian was 10.7%; with OVCAR-5 ovarian, 66.9%; in the assay with OVCAR-4 ovarian, 74%; in the assay on SK-OV-3 ovarian, 70.9%; in the assay with IGROV1 ovarian it was 52.2%; in the assay with OVCAR-3 ovarian it was 28.9%. In addition, the results for the growth with HS 578T breast and in the assay with NCI/ADR-RES ovarian were 39.7% and 95.8%, respectively.

Consider `COc1ccc(/C=C/c2nc3ccccc3c(=O)n2CC(=O)Nc2ccccc2)cc1`, for which the growth in the assay with SK-MEL-2 melanoma was 81.2%; in the assay on EKVX NSCLC, 63.1%; in the assay with SN12C renal it was 8.23% (active); in the assay with UO-31 renal it was -33% (active); with TK-10 renal, -9.9% (active); with ACHN renal, -60% (active). The growth is 35.1% in the assay with CAKI-1 renal; -43% (active) in the assay on A498 renal; 88.3% in the assay on CCRF-CEM leukemia; 86.7% in the assay with MOLT-4 leukemia; 54.7% in the assay on SR leukemia; 81.8% in the assay with RPMI-8226 leukemia. Besides, the growth in the assay on OVCAR-8 ovarian was 43.6%; with OVCAR-5 ovarian, 60.6%; in the assay with OVCAR-4 ovarian, 0.985% (active); in the assay on SK-OV-3 ovarian, 44.9%; with IGROV1 ovarian, 49.9%; in the assay on OVCAR-3 ovarian, 49.3%. Besides, the growth with HS 578T breast is 9.93% (active); in the assay on NCI/ADR-RES ovarian it was 36.8%.
